About 3,500 (6%) of roughly 58,000 sequences were called active. No stated cut-off is given here; in the data, active = GI50 up to about 1.1 µM and inactive = higher. A selection follows. Potency and affinity values are given separately.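 Cultured in 96-well plates, cells were exposed to test compound for 48 hours across five concentrations. GI50 marks 50% less growth.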
tested on: SN12C; test: NCI tumour cell line growth inhibition, 48 h

“[Bis(aminomethyl)pentamethylenesilane]dichloropaltinum(II), CHEMBL2146202” and “[Bis(aminomethyl)pentamethylenesilane]tetrachloropaltinum(IV), CHEMBL2146204” are within 1.5-fold of each other in GI50: 1.87 µM for the first, 2 µM for the second.

First: [Bis(aminomethyl)tetramethylenesilane]tetrachloropaltinum(IV), CHEMBL2146189
Second: cis-Bis[[(trimethylsilyl)methyl]amino]tetrachloroplatinum(IV), CHEMBL2146191
The GI50 of the first is 5-fold lower: 2.64 µM for the first, 13.1 µM for the second.

Compared with “[Bis(aminomethyl)dimethylsilane]tetrachloroplatinum(IV), CHEMBL2146190”, “mu-(1,7-nanodiamine-N,N')bis-(cis-aminedichloroplatimum (II)), CHEMBL2146215” is 22-fold lower in GI50: 8.45 µM for the first, 0.387 µM for the second.

“[Bis(aminomethyl)tetramethylenesilane]dichloropaltinum(II), CHEMBL2146205” and “[Bis(aminomethyl)dimethylsilane]dichloroplatinum (II), CHEMBL2146201” are within 1.5-fold of each other in GI50: 23.9 µM for the first, 32.4 µM for the second.

First: [Bis(aminomethyl)diethylsilane]tetrachloroplatinum(IV), CHEMBL2146203
Second: [Bis(aminomethyl)ethylmethylsilane]tetrachloroplatinum(IV), CHEMBL2146192
The GI50 of the first is 1.8-fold lower: 2.34 µM for the first, 4.25 µM for the second.

CISPLATIN, CHEMBL11359 was tested, and the GI50 was 4.83 µM.
